Measurements published in PubChem BioAssay (NCI).
Compounds without any hit were thinned out: in the full panel of roughly 83,000, 20% have a hit.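 Note: values are percent growth. 100 is the growth of untreated cells, values between 100 and 0 indicate rising inhibition; between -100 and 0 indicates cell death.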 Activity calls are given as the source filed them. The calls were made as follows: active = growth percent below 10; inactive = the rest.

Tested on: SNB-19 CNS
Experiment: NCI-60 one-dose screen, 48 h (100 = growth as untreated, 0 = no growth, -100 = all killed)
Details: 10 µM unless noted

**Q.** With C=C(C=O)[C@@H]1CC[C@]2(C)[C@H](CC=C3[C@H]4[C@@H](C)[C@H](C)CC[C@]4(C(=O)OC)CC[C@]32C)[C@@]1(C)CCC#N as the compound, how does the growth read?
**A.** 25.2% (inactive)

**Q.** COc1ccc([C@@H]2c3[nH]c4ccccc4c3C[C@H]3C(=O)N(C4CCN(CC5CCCCC5)CC4)CC(=O)N23)c(OC)c1 was tested. Which growth did it give?
**A.** 86.4% (inactive)

**Q.** c1ccc(C(c2nc3ncncc3[nH]2)N2CSc3nc4ncncc4n3C2)cc1 (stereo not drawn) was tested. Which growth did it give?
**A.** 96.9% (inactive)

**Q.** For Cc1occc1-c1nc2s/c(=C/c3ccc(-c4cc(C(F)(F)F)ccc4Cl)o3)c(=O)n2n1, which growth is on record?
**A.** 98.5% (inactive)

**Q.** How did the growth turn out when CNCc1cccc2c1OCCCCCCC(C)(O)CC(C)(C)S(=O)(=O)c1ccc(cc1)-c1cnc(N)c(n1)C(=O)N2 (stereo not drawn) was run?
**A.** 33% (inactive)

**Q.** Which growth does the source give for CS(=O)(=O)c1ncc(-c2ccccc2)cn1 here?
**A.** 98.1% (inactive)

**Q.** Which growth does the source give for CCOC(=O)c1c(N)c(C#N)cn1-c1cc(OC)c(OC)c(OC)c1 here?
**A.** 101% (inactive)

**Q.** For CCCCCc1ccc(S(=O)(=O)Nc2cc(-c3csc(NC(=O)CN4CCN(C)CC4)n3)ccc2OC)cc1, which growth is on record?
**A.** 6.64% (active)

**Q.** For Cc1nc2ncc(-c3ccc4ncnc(NCc5ccccc5)c4c3)cc2[nH]1, which growth is on record?
**A.** 67.7% (inactive)

**Q.** For C=C(C=O)[C@@H]1CC[C@]2(COC(C)=O)CC[C@]3(C)C(CC[C@@H]4[C@@]5(C)CC[C@H](OC(C)=O)C(C)(C)[C@@H]5CC[C@]43C)[C@@H]12 (stereo partly drawn), which growth is on record?
**A.** 5.36% (active)

**Q.** For Cc1ccc(S(=O)(=O)N(CC[C@@H]2C[C@H]2c2cc3ccccc3o2)S(=O)(=O)c2ccc(C)cc2)cc1, which growth is on record?
**A.** 94.6% (inactive)

**Q.** COC(=O)c1ccc(NC2=C/C(=N/S(=O)(=O)c3ccc(C(=O)O)cc3)c3ccccc3C2=O)cc1 was tested. Which growth did it give?
**A.** 88.6% (inactive)

**Q.** For O=C(CCn1c[n+](CC(=O)c2ccc(F)cc2)c2ccccc21)Nc1cccc2cccnc12, which growth is on record?
**A.** 71.1% (inactive)

**Q.** With CC1(C)CC[C@]2(C(=O)O)CC[C@]3(C)C(=CC[C@@H]4[C@@]5(C)CC/C(=N\OCCC#N)C(C)(C)[C@@H]5CC[C@]43C)[C@@H]2C1 as the compound, how does the growth read?
**A.** 104% (inactive)

**Q.** How did the growth turn out when COc1ccc([C@@H]2[C@@H](O)C(=O)N2c2cc(OC)c(OC)c(OC)c2)cc1F was run?
**A.** 24.7% (inactive)

**Q.** For CCOC(=O)c1c(Nc2ccccc2)nn2c(-c3ccccc3)ccnc12, which growth is on record?
**A.** 98.3% (inactive)

**Q.** Cc1cc(C)c2sc(=O)n(Cc3nnc(SCCC(=O)O)o3)c2n1 was tested. Which growth did it give?
**A.** 95.4% (inactive)

**Q.** C=CCn1c(SCC(=O)Nc2ccc(C(=O)/C=C/c3cccc([N+](=O)[O-])c3)cc2)nnc1-c1c[nH]c2ccccc12 was tested. Which growth did it give?
**A.** 89.4% (inactive)

**Q.** Cc1ccc(NC(=O)N[C@@H](Cc2cc(F)cc(F)c2)C(=O)NC2C(=O)N3C[C@H](O)C[C@H]3C(=O)N3CCCC[C@H]3C(=O)N[C@@H](CO)C(=O)N3C[C@H](C)C[C@H]3C(=O)O[C@H]2C)c(F)c1 (stereo partly drawn) was tested. Which growth did it give?
**A.** 27.1% (inactive)

**Q.** C#C[C@]1(O)CC[C@H]2[C@@H]3CC=C4c5sc(-c6ccc7c(c6)OCO7)nc5CC[C@]4(C)[C@H]3CC[C@@]21C was tested. Which growth did it give?
**A.** 15.5% (inactive)

**Q.** With CCCCCc1ccc(S(=O)(=O)Nc2cccc(-c3csc(NC(=O)CN4CCN(C)CC4)n3)c2)cc1 as the compound, how does the growth read?
**A.** 85% (inactive)

**Q.** How did the growth turn out when CCCn1cnc2c(c1=N)C(c1ccc(F)cc1)c1sc3c(CC)cccc3c1O2 (stereo not drawn) was run?
**A.** 15.3% (inactive)

**Q.** With O=C(NCCn1ccnc1)c1ccc(-c2nc3ccc4[nH]ncc4c3c3c2CCCC3)cc1 as the compound, how does the growth read?
**A.** 55.6% (inactive)

**Q.** For COc1cccc(O)c1/C=C(/C)c1ccc2c(OC)cccc2[o+]1, which growth is on record?
**A.** 103% (inactive)

**Q.** With NS(=O)(=O)c1ccc(-n2cc(CN3CCCCC3)nn2)cc1 as the compound, how does the growth read?
**A.** 102% (inactive)

**Q.** How did the growth turn out when O=S(=O)(NCCNc1nccc(-n2cnc3ccccc32)n1)c1ccc(Cl)cc1 was run?
**A.** 97.7% (inactive)

**Q.** For COC(=O)C1(C)CCC[C@]2(C)[C@H]3C[C@H]4C(C(C)C)=C[C@]3(CC[C@@H]12)[C@H]1[C@@H]4[C@@H](OC(=O)c2ccco2)CC[C@@H]1OC(=O)c1ccco1 (stereo partly drawn), which growth is on record?
**A.** 98.4% (inactive)

**Q.** CCCn1cnc2c(c1=N)C(c1ccc(OC)cc1)c1sc3c(C)cccc3c1O2 (stereo not drawn) was tested. Which growth did it give?
**A.** 24% (inactive)

**Q.** For COc1cc(-c2nn(C(C)(C)C)cc2-c2ccnc(NCCCNS(=O)(=O)c3cccc(F)c3)n2)ccc1Cl, which growth is on record?
**A.** 93.4% (inactive)

**Q.** How did the growth turn out when CC1(C)CC[C@]2(CN)CC[C@]3(C)C(=CC[C@@H]4[C@@]5(C)CCCNC(C)(C)[C@@H]5CC[C@]43C)[C@H]2C1 was run?
**A.** 101% (inactive)

**Q.** How did the growth turn out when NC(=O)c1cccc(C#CCNC[C@H]2C[C@@H](n3ccc4c(Cl)ncnc43)[C@H](O)[C@@H]2O)c1 was run?
**A.** 102% (inactive)

**Q.** For NC(N)=Nc1ccc(Oc2cccc(Nc3cccc(C(F)(F)F)c3)c2)cn1, which growth is on record?
**A.** 1.17% (active)

**Q.** With O=C(CSc1nc2ccccc2c(=O)n1-c1ccccc1)Nc1cccc(C(=O)/C=C/c2ccccc2)c1 as the compound, how does the growth read?
**A.** 85.5% (inactive)

**Q.** Which growth does the source give for COc1ccc(/C(N)=N/C(N)=N/c2nc3ccccc3s2)cc1 here?
**A.** 86.2% (inactive)

**Q.** For Cc1cccc(/C=C/C(=O)Nc2ncc(Cc3cccc(C)c3)s2)c1, which growth is on record?
**A.** 47.2% (inactive)

**Q.** How did the growth turn out when COc1c(N2CC3CCCNC3C2)c(F)cc2c(=O)c(C(=O)N/N=C/c3ccc(Br)cc3)cn(C3CC3)c12 (stereo not drawn) was run?
**A.** 88.3% (inactive)

**Q.** Which growth does the source give for O=C(c1ccc(O)cc1)[C@@H]1CN[C@@]2(C(=O)Nc3ccccc32)[C@H]1c1ccc(F)cc1 here?
**A.** 92.8% (inactive)

**Q.** With Nc1nc(Nc2ccccc2SSc2ccccc2Nc2nc(N)nc(-c3ccc4ccccc4c3)n2)nc(-c2ccc3ccccc3c2)n1 as the compound, how does the growth read?
**A.** 92.9% (inactive)
